Source: PubChem BioAssay AID602342 (Broad Institute, 2012)
In all, about 340,000 compounds went through this assay and about 1,000 (0.29%) were called active.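 The calls were made as follows: active = mean replicate activation score at least 90 and every replicate individually at or above 90; inconclusive = only one of the two criteria met; inactive = neither criterion met.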 The sample as a whole holds a higher share of actives than the screen did.

experiment: miR-122 Renilla sensor signal increase in Huh7, primary screen, miR-122 inhibitor project, cell-based, single point, plate reader (AID 602342); conditions: Huh7 miR-122 Renilla luciferase sensor, 48 h, hits give high values; at 12.5 µM unless noted;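 also: higher luciferase means less miR-122 activity so hits act as miR-122 inhibitors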

Compound	activation (reporter increase)
C[C@]12CCC3C(CC[C@H]4C[C@@H](O)CC[C@]34C)C1CC[C@@H]2O (stereo not given in full)	-9.92% (inactive)
C[C@]12CC[C@H](O)C[C@H]1CC[C@@H]1C2CC[C@]2(C)[C@@H](C3=CC(=O)OC3)[C@@H](O)C[C@]12O (stereo not given in full)	339% (active)
COc1ccc(-n2nnnc2C(c2cccc3ccccc23)N2CCC(n3c(=O)[nH]c4ccccc43)CC2)cc1 (stereo not given)	-6.36% (inactive)
COC(=O)[C@H]1[C@H](CO)[C@H]2Cn3c(ccc(-c4ccccc4F)c3=O)[C@@H]1N2C(=O)C1CCC1	3% [at 16.7 µM] (inactive)
C[C@]12CCC3C(CC[C@H]4C[C@@H](O)CC[C@]34C)C1C[C@@H](O)[C@H]2O (stereo not given in full)	-6.69% (inactive)
